Several values for one entry are separate records, joined by “and”; a condition that tells them apart may be missing. Equal entries are not always repeated. This is part of a sample that, as a whole, favours compounds with a hit. Of some 83,000 tested, about 20% had one in any assay.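 Cell lines were cultured in 96-well plates, exposed to a single compound concentration, and assessed for percent growth 48 hours later.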 Unmarked numbers belong to inactive results. Activity calls are given as the source filed them.

One assay concerns COLO 205 colon. The experiment in a line: NCI-60 one-dose screen, 48 h (100 = growth as untreated, 0 = no growth, -100 = all killed). Conditions: 10 µM. The procedure: Cells are grown in 96 well plates and exposed to the test compound for 48 hours. Compounds are tested at a single concentration, which is 10^-5 M for most compounds. The reported endpoint is percent growth (GI% or GIPRCNT), where numbers from 0 - 100% represent growth inhibition, and numbers from -100% - 0 represent cell death. For example, a value of 40 represents 60% growth inhibition. A value of 0 means no net growth occurred over the course of the experiment. A value of -40 indicates 40% of cells at the beginning of the experiment died by the end of the experiment. A value of -100 means all cells are dead at the end of the experiment.
NCI-60 Human Tumor Cell Lines Screen was performed using the standard one-dose NCI protocol, which is described in more detail at https://dtp.cancer.gov/discovery_development/nci-60/default.htm.
Compounds with GIPRCNT values below 10 were considered active. Activity score was based on GIPRCNT using the following formula: […]
Score is 0 for GIPRCNT values of 100 or above, 50 for GIPRCNT values of 0, and 100 for GIPRCNT values of -100.
Take `CCN(Cc1ccccc1)c1ccc(/C=C2\COc3ccccc3C2=O)cc1`: the growth was 106%.
For `CC(=O)/C=C/c1ccc(OCc2ccc(Cl)cc2)cc1`, the growth was 122%.

The assay is the same for the next values; noted with them: 10 µM unless noted.
Take `COc1ccc(CCNC(=O)COc2cc3c(Nc4ccc(F)c(Cl)c4)ncnc3cc2OC)cc1OC`: the growth is 102%.
As for `CC(=O)c1c(C)nc(SCC(=O)Nc2ccc(Cl)cc2)n1-c1ccc(Cl)cc1`, the growth was 109%.
For `O=c1oc2c(Br)cc(Br)cc2cc1-c1cc(-c2ccc(-c3cc(-c4cc5cc(Br)cc(Br)c5oc4=O)nc(-c4cc5cc(Br)cc(Br)c5oc4=O)c3)cc2)cc(-c2cc3cc(Br)cc(Br)c3oc2=O)n1`, the growth was 110%.
Still for that read-out and setting: in the case of `Cc1ccc(-c2nc(C#N)c(S(=O)(=O)N(C)C)o2)cc1` it was 16.7%; in that of `O=C(CCN1CCOCC1)Nc1cccc(-n2cc(-c3ccncc3)c(-c3ccc(Cl)c(O)c3)n2)c1`, 0.424% (active).
Turning to `Cc1nc2sc(C(=O)Nc3cccc4ncccc34)c(N)c2cc1C(C)O` (stereo not given), the growth was 107%.
On the same count and under the same terms, the same measure for `CCCc1cc(C(N)=S)ccn1`: 107%.
On the same count and under the same terms, in the case of `CC[C@]1(O)CC2CN(CCc3c([nH]c4ccccc34)C(C(=O)OC)(c3cc4c(cc3OC)N(C=O)[C@H]3[C@@](O)(C(=O)OC)[C@H](OC(C)=O)[C@]5(CC)[C@@H]6C[C@@H]6CN6CC[C@]43[C@@H]65)C2)C1` (stereo not given in full) it was -87.9% (active).
As for `O=C1C(Nc2ccc(Cl)cc2)=C(I)C(=O)c2ncccc21`, the growth was -45.9% (active).
On the same count and under the same terms, the same measure for `Nc1ccc(-c2ccc(N)c(Br)c2)cc1Br`: 82.6%; for `O=C(/C=C/c1ccccc1)c1cccs1`: 112% and 120%; for `Cn1cc(-c2nc3c(F)cc4[nH]ncc4c3c3c2CCCC3)c(C(F)F)n1`: 89.4%.
Regarding `COc1ccccc1/C=C1\COc2ccc(O)cc2C1=O`, the growth is 87.6%.
The same measure, in the same setting: in the case of `CC/C=C\C/C=C\C[C@H](O)C/C=C1/C(=O)C=C[C@@H]1C/C=C\CCCC(=O)OC` it was -69.4% (active); in that of `CN1Cn2c(ccc2C(F)(F)F)C(=O)CS1(=O)=O`, 116%.
Still for that read-out and setting: in the case of `COc1ccc(NC(=O)Nc2ccccc2CNc2nc(Nc3ccc(OCCN4CCCC4)cc3)ncc2Cl)cc1` it was 1.65% (active); in that of `N#Cc1c(N)nnn1Cc1cc(=O)oc2ccc(O)cc12`, 118%.
The same measure, in the same setting: in the case of `COc1cc(/C=C2\CCC/C(=C\c3cc(CN4CCCC4)c(O)c(OC)c3)C2=O)cc(CN2CCCC2)c1O` it was -45.7% (active); in that of `CC1=CC=C(NC(=O)/C=C/c2ccccc2)CC1Nc1nccc(-c2cccnc2)n1` (stereo not given), 26.7%; in that of `CC(=O)Nc1c(I)c(NC(C)=O)c(I)c(C(=O)O)c1I`, 115% and 119%.
On to `CN1CCN(C(=O)OCc2nc3c(N4CCOCC4)nc(Cl)nc3n2C)CC1`, for which the growth is -30.8% (active).
`COc1cc(CO)cc2cc3ccccc3nc12`: the growth is 107%.
Same read-out and setting: in the case of `CC12OC(CC(O)C1O)n1c3ccccc3c3c4c(c5c6ccccc6n2c5c31)C(=O)N(CCN1CCOCC1)C4=O` (stereo not given) it was -2.3% (active); in that of `COc1ccc(Oc2nc(Nc3ccc(N4CCOCC4)cc3)ncc2NC(=O)c2cc(OC)cc(OC)c2)cc1`, 64.5%.
The same measure, in the same setting: in the case of `OCc1cc(CN2CCCCC2)c(O)c2ncccc12` it was 47%.
On the same count and under the same terms, the same measure for `[2H]C([2H])([2H])Oc1cccc(/C=C/C(=O)/C=C(/C=C/c2cccc(OC([2H])([2H])[2H])c2OC([2H])([2H])[2H])OB(F)F)c1OC([2H])([2H])[2H]`: 55.2%.
On to `O=C(CCl)n1nnnc1Cc1ccccc1`, for which the growth is 111%.
Consider `COc1cc(OC)cc(-c2ccc(-c3ccc(C(=N)N)cn3)s2)c1`, for which the growth is 49.4%.
On the same count and under the same terms, the same measure for `OB(O)c1ccsc1-c1nc2ccc3[nH]ncc3c2c2c1CCCC2`: 41.2%; for `Nc1ccccc1SC(CC(=O)c1ccccc1)c1ccc([N+](=O)[O-])cc1` (stereo not given): 91.6% and 102%; for `O=C1/C(=C/c2cn(-c3ccccc3)nc2-c2ccccc2)SC(=S)N1c1ccc(Cl)cc1`: 111%.
`COc1ccc2c(c1)oc1c(C)c3c(c(C)c12)C(=O)N(Nc1ccccc1)C3=O`: the growth is 94%.
In the case of `O=C(CCCOc1ccc(Br)cc1)Nc1ncc(Cc2ccc(F)cc2)s1`, the growth is 63.3%.
The same measure, in the same setting: the same measure for `CCOC(=O)C1=C(C)N=C2SC=C(c3ccc(F)cc3)N2[C@H]1c1cn(-c2ccccc2)nc1-c1ccc(Cl)cc1`: 107%; for `Cc1ccc(Nc2nc(-c3cc(O)c(C)c(C)c3O)cs2)cc1`: 116%.
The same measure, in the same setting: in the case of `Cc1ccc(-c2nc3nc(-c4ccccc4)nc(N4CCN(S(=O)(=O)c5ccccc5)CC4)c3o2)cc1` it was 125%.

The same assay, now with this note: 100 µM.
With `CCN(Cc1ccccc1)c1ccc(/C=C2\COc3ccccc3C2=O)cc1`, the growth was 38.9%.
Same read-out and setting: in the case of `CC(=O)/C=C/c1ccc(OCc2ccc(Cl)cc2)cc1` it was -21.9% (active).

For the origin of these results see PubChem BioAssay (NCI).
